Legend:
Experiment in all cases: protein-binding microarray (PBM); PBM: ~300 nM protein, 6 mM HEPES pH 7.8, 80 mM KCl, 0.5 mM EDTA, 0.5 mM EGTA, 6% glycerol, 35 ng/ul poly-dIdC, 1% milk, 1 h, room temperature; Ap Aiptasia and Nv Nematostella (sea anemones) / Co Capsaspora / Aq Amphimedon (sponge) / Dm Drosophila / Hu human; RHD is the Rel homology domain; high values mean tight binding
Conditions in all cases: dsDNA, one strand shown
GST-Ap-NF-kB RHD = molecular target: T1, GST-Ap-NF-kB RHD (Exaiptasia pallida (Aiptasia), UniProt A0A913YAJ5 2-422)
T1 sequence: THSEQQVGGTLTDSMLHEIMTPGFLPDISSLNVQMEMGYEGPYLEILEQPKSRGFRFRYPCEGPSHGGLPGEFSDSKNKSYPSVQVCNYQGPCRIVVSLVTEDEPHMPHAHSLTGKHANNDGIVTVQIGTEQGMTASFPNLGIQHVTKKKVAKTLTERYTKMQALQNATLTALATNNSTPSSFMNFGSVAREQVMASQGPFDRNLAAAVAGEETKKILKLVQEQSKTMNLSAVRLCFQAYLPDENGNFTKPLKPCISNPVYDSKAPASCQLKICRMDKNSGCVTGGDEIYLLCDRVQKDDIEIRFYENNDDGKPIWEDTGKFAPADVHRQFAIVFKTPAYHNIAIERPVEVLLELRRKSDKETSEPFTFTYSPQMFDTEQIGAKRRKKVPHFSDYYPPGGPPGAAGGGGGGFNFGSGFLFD

[1] = molecular target: T2, GST-Nv-NF-kB (Cys allele) (Nematostella vectensis, UniProt E5G601 2-411)
T2 sequence: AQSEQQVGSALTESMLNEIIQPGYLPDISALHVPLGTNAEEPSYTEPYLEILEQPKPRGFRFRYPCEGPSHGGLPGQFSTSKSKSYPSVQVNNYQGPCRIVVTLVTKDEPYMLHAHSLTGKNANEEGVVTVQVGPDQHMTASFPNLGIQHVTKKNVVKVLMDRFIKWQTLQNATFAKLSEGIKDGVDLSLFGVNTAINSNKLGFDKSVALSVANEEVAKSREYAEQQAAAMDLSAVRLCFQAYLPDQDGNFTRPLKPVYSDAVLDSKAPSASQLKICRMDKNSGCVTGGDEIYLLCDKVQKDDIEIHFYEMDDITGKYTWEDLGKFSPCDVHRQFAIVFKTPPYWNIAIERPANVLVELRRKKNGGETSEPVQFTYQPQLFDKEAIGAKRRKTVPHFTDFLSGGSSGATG

GST-Co-NF-kB = molecular target: T3, GST-Co-NF-kB (Capsaspora owczarzaki, UniProt F1ARL5 200-546)
T3 sequence: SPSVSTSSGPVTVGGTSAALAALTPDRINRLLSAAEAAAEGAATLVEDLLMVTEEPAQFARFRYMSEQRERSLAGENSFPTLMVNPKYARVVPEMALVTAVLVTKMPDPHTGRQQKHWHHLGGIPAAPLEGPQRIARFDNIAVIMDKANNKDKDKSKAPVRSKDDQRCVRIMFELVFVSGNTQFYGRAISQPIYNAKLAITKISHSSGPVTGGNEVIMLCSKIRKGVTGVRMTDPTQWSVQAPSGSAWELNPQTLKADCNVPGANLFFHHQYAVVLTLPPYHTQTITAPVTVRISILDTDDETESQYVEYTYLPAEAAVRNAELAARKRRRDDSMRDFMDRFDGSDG

GST-Dm-Relish = molecular target: T4, GST-Dm-Relish (Drosophila melanogaster, UniProt Q94527 99-473)
T4 sequence: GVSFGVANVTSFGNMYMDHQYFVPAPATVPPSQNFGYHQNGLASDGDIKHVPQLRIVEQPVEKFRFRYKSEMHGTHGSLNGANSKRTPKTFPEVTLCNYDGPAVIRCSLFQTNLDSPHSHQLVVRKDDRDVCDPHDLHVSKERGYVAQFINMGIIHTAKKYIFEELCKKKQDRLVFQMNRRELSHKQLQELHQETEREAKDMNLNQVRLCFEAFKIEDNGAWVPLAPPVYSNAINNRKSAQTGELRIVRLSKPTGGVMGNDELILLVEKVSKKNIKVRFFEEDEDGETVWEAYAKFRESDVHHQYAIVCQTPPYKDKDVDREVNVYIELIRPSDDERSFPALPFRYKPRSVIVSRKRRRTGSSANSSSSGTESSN

GST-Aq-NF-kB = molecular target: T5, GST-Aq-NF-kB (Amphimedon queenslandica, UniProt A9Y5G7 2-389)
T5 sequence: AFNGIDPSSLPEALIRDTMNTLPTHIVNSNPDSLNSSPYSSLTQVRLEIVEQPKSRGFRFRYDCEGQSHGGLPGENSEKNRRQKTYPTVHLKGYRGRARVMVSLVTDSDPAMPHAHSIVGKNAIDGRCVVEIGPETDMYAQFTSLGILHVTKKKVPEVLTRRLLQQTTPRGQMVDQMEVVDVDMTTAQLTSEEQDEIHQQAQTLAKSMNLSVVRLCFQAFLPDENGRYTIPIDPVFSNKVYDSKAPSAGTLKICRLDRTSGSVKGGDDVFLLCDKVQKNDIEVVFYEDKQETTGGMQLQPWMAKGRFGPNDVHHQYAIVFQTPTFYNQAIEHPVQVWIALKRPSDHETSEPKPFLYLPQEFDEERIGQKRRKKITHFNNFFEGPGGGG

Sequence | binding signal (GST-Ap-NF-kB RHD) [z-score] | binding signal [1] [z-score] | binding signal (GST-Co-NF-kB) [z-score] | binding signal (GST-Dm-Relish) [z-score] | binding signal (GST-Aq-NF-kB) [z-score]
CCGATTAACATCAAGTTTACCCCTGATGTTAATCGGGTCTTGATTCGCTTGACGCTGCTG | 3.21 | 2.2 | 6.61 | 2.4 | 2.91
CCGATTAACATCACATTTTCCCATGATGTTAATCGGGTCTTGATTCGCTTGACGCTGCTG | 2.42 | 3.68 | 3.98 | 1.33 | 2.13
CCGATTAACATCAGGGAAAACGATGATGTTAATCGGGTCTTGATTCGCTTGACGCTGCTG | 2.75 | 3.95 | 3.39 | 1.18 | 2.74
CCGATTAACATCAGACTTCCCCATGATGTTAATCGGGTCTTGATTCGCTTGACGCTGCTG | 4.7 | 5.64 | 4.24 | 4.24 | 4.9
CCGATTAACATCAAGGGGGAGGGTGATGTTAATCGGGTCTTGATTCGCTTGACGCTGCTG | 4.24 | 3.46 | 4.4 | 3.15 | 4.42
CCGATTAACATCACGTAAACCCCTGATGTTAATCGGGTCTTGATTCGCTTGACGCTGCTG | 3.55 | 2.68 | 1.08 | 6.43 | 3.41
CCGATTAACATCAGGGGATCTACTGATGTTAATCGGGTCTTGATTCGCTTGACGCTGCTG | 5.31 | 4.68 | 1.96 | 9.02 | 5.74
CCGATTAACATCAGGGGGGACAATGATGTTAATCGGGTCTTGATTCGCTTGACGCTGCTG | 4.56 | 4.19 | 6.09 | 2.95 | 4.16
CCGATTAACATCAAGGATTTCCCTGATGTTAATCGGGTCTTGATTCGCTTGACGCTGCTG | 4.49 | 6.09 | 3.24 | 6.12 | 6.2
CCGATTAACATCAGGGAATTGTATGATGTTAATCGGGTCTTGATTCGCTTGACGCTGCTG | 2.85 | 4.78 | 3.1 | 1.21 | 4.7
CCGATTAACATCAAGGATTCCCGTGATGTTAATCGGGTCTTGATTCGCTTGACGCTGCTG | 2.73 | 3.43 | 3.1 | 6.9 | 3.92
CCGATTAACATCAAATAGGGAATTGATGTTAATCGGGTCTTGATTCGCTTGACGCTGCTG | 2.29 | 5.11 | 1.54 | 1.32 | 3.5
CCGATTAACATCAAATGACCCCCTGATGTTAATCGGGTCTTGATTCGCTTGACGCTGCTG | 4.25 | 2.8 | 2.98 | 3.27 | 4.02
CCGATTAACATCAGGGATTTCTATGATGTTAATCGGGTCTTGATTCGCTTGACGCTGCTG | 4.28 | 4.04 | 1.22 | 5.1 | 4
CCGATTAACATCAGGGAAAGAAATGATGTTAATCGGGTCTTGATTCGCTTGACGCTGCTG | 1.61 | 3.74 | 4.91 | 1.72 | 3.72
CCGATTAACATCACTTTACCCCCTGATGTTAATCGGGTCTTGATTCGCTTGACGCTGCTG | 4.02 | 2.61 | 6.83 | 2.27 | 3.05
CCGATTAACATCAGGGGAGTTAATGATGTTAATCGGGTCTTGATTCGCTTGACGCTGCTG | 4.13 | 4.06 | 3.34 | 3.14 | 3.63
CCGATTAACATCAACCACCCCCTTGATGTTAATCGGGTCTTGATTCGCTTGACGCTGCTG | 3.52 | 3.02 | 2.25 | 2.48 | 3.83
CCGATTAACATCAGGGGGTACCCTGATGTTAATCGGGTCTTGATTCGCTTGACGCTGCTG | 7.79 | 4.44 | 4.14 | 6.71 | 6.6
CCGATTAACATCAGGCATTCCCATGATGTTAATCGGGTCTTGATTCGCTTGACGCTGCTG | 1.57 | 2 | 1.54 | 3.64 | 2.75
CCGATTAACATCAAACACCCCCCTGATGTTAATCGGGTCTTGATTCGCTTGACGCTGCTG | 4.89 | 4.54 | 4.93 | 5.5 | 5.86
CCGATTAACATCAGTAACTCCCTTGATGTTAATCGGGTCTTGATTCGCTTGACGCTGCTG | 2.54 | 2.67 | 1.16 | 2.91 | 3.78
CCGATTAACATCAAGGGATTTCCTGATGTTAATCGGGTCTTGATTCGCTTGACGCTGCTG | 5.46 | 5.12 | 1.32 | 7.74 | 6.44
CCGATTAACATCAAAATTCCCATTGATGTTAATCGGGTCTTGATTCGCTTGACGCTGCTG | 3.68 | 6.03 | 3.56 | 6.03 | 4.99
CCGATTAACATCAACTAATTCCCTGATGTTAATCGGGTCTTGATTCGCTTGACGCTGCTG | 2.18 | 4.19 | 3.13 | 1.91 | 3.44
CCGATTAACATCAGGGAAACCACTGATGTTAATCGGGTCTTGATTCGCTTGACGCTGCTG | 3.4 | 4.47 | 3.12 | 8.4 | 6.48
CCGATTAACATCAGAATTCCCGCTGATGTTAATCGGGTCTTGATTCGCTTGACGCTGCTG | 3.59 | 4.74 | 3.87 | 3.89 | 3.98
CCGATTAACATCATAATTCCCAATGATGTTAATCGGGTCTTGATTCGCTTGACGCTGCTG | 1.92 | 3.54 | 2.94 | 2.22 | 2.84

— PMC5700166
